Values without a mark were called inactive. Unless noted, how the calls were made is not given here.

One experiment deals with Homeobox protein Hox-A13 (Mus musculus) (UniProt Q62424). Briefly: disruptors of Hoxa13 oligonucleotide interaction – biochemical, fluorescence polarization, labeled oligonucleotide, primary screen (AID 1185). The note with it: Hoxa13:DNA binding, 15 min, higher = more signal, called active from +8 up or from −8 down. On the technique in general: In fluorescence polarisation assays a small probe gives low polarisation when free and higher when bound to something large.
Homeobox protein Hox-A13 (Mus musculus), sequence (Q62424 whole entry, looked up): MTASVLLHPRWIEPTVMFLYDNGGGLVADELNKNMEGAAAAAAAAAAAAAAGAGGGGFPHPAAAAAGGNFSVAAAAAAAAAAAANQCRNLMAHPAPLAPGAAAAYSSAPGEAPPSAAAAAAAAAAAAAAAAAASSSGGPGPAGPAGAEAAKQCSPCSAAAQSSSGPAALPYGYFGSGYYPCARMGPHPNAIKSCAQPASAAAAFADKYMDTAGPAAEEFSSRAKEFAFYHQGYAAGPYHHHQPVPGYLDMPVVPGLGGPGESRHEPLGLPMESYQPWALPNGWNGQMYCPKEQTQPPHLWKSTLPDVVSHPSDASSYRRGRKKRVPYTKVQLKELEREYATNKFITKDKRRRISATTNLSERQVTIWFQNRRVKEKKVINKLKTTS
Take `CCOC(=O)C[C@H]1[C@H](OC(=O)c2cc3ccccc3oc2=O)[C@@H](NC(=O)Cc2ccc(OC)cc2)c2cc(OCCCO)ccc2N1C(=O)Cc1ccc(OC)cc1`: the z-score was -5.1.

Turning to `COCCCNC(=O)[C@@]1(Cc2ccccc2I)c2ccccc2C(=O)N(Cc2ccccc2C(F)(F)F)[C@H]1c1ccc(CO)cc1`, the z-score is -4.3.

Turning to `CC1C2C(CCCO)=CC(C3C(=O)N(C)C(=O)C23)N1Cc1cccc(OC(F)(F)F)c1` (stereo unspecified), the z-score was -7.46.

With `CC(C)c1ccc(NN2C(C(O)C(C)c3ccccc3)C=CC3C(=O)N(c4ccccc4)C(=O)C32)cc1` (stereo unspecified), the z-score is -2.2.

Consider `CCOC(=O)C[C@H]1[C@H](OC(=O)c2ccccc2-c2ccccc2)[C@@H](NC(=O)CC(C)C)c2cc(OCCCO)ccc2N1C(=O)c1ccccc1`, for which the z-score was -4.48.

In the case of `COC(=O)[C@@]1(Cc2ccc(F)cc2)[C@H]2c3cc(C(=O)N(C)C)n(Cc4ccsc4Br)c3C[C@H]2CN1C(=O)c1ccccc1`, the z-score was -5.36.

On to `COCCCNC(=O)[C@@]1(Cc2ccccc2I)c2ccccc2C(=O)N(Cc2ccccc2OC)[C@H]1c1ccc(CO)cc1`, for which the z-score is -4.88.

As to `COc1ccc([Si](C)(C)[C@H]2[C@H](CC(=O)N3CCC[C@H]3CO)O[C@@]3(C(=O)N(C)c4c(Br)cc(C)cc43)[C@@H]2C)cc1`, the z-score was -5.84.

Tested on in the next experiment: not listed separately
Briefly: blockers of DNA damage checkpoint Chk1 activation – imaging, HeLa, hydroxyurea, phospho-Chk1 antibody, percent positive cells, primary screen (AID 1186). The conditions noted are these: hydroxyurea-induced phospho-Chk1 immunofluorescence imaging, higher = more signal.
Take `Cc1ccc(S[C@]2(C(=O)NCc3ccccc3)CC(=O)N(Cc3ccccc3C(F)(F)F)[C@@H]2c2ccc(CO)cc2I)cc1`: the z-score is 0.225.

As to `C=CCNC(=O)[C@@H]1[C@H]2C(=O)O[C@H](c3ccccc3)[C@H](c3ccccc3)N2[C@H](c2ccc(OCCO)cc2)[C@@]12C(=O)Nc1ccc(C#CC3=CCCCC3)cc12`, the z-score was 0.269.

For `Cc1ccc(S[C@]2(C(=O)NCc3ccccc3)CC(=O)N(Cc3ccccc3Cl)[C@@H]2c2ccc(CO)cc2)cc1`, the z-score was 0.172.

As for `COc1cccc(C)c1NC(=O)O[C@H]1[C@H](OC(=O)Nc2ccccc2-c2ccccc2)[C@@H](OC(=O)Nc2ccccc2-c2ccccc2)[C@@H](OC)O[C@@H]1CO`, the z-score was 0.609.

As for `Cc1ccc(N2C(=O)c3ccccc3[C@@H](C(=O)NCCN3CCOCC3)[C@@H]2c2ccc(CO)cc2)nc1`, the z-score is 0.0197.

For `C=CC[C@@]1(C(=O)NCCCOC)N=C(c2ccc(OCCCO)cc2)O[C@@H]1c1ccccc1CN=[N+]=[N-]`, the z-score is -0.551.

Take `CC(=O)NCCCC[C@@H]1NC(=O)[C@H]2C[C@@H](C(=O)NCCCCCN)[C@@H](c3ccc(O)cc3)N2C1=O`: the z-score is 0.32.

As for `C=C(COC)C(=O)CC[C@H](OC(C)=O)c1ccc(CO)o1`, the z-score was -0.707.

Turning to `Cc1cccc([C@H]2C[C@H]3C(Br)=C[C@@]2(CO)C(=O)[C@]32CO2)c1`, the z-score was -0.272.

Turning to `[N-]=[N+]=NCc1ccccc1[C@H]1OC(c2ccc(OCCCO)cc2)=N[C@@]1(Cc1ccccc1N=[N+]=[N-])C(N)=O`, the z-score is 0.052.

As for `COc1ccc(C(O)C2C=CC3C(=O)N(c4ccccc4)C(=O)C3N2Nc2ccccc2F)c2ccccc12` (stereo unspecified), the z-score was 0.0395.

Regarding `CN1C(=O)C2C=CC(C(O)COCc3ccccc3)N(Nc3ccc([N+](=O)[O-])cc3[N+](=O)[O-])C2C1=O` (stereo unspecified), the z-score is -0.589.

Consider `O=C1O[C@@H](c2ccccc2)[C@@H](c2ccccc2)N2[C@@H](c3ccccc3OCCO)[C@]3(C(=O)Nc4ccc(C#CC5(O)CCCCCC5)cc43)[C@@H](C(=O)N3CCCCCCC3)[C@H]12`, for which the z-score is 0.503.

On to `COC(=O)Cn1c(C(=O)N(C)C)cc2c1C[C@H]1CN(C(=O)c3ccccc3)[C@@](Cc3ccccc3)(C(=O)OC)[C@@H]21`, for which the z-score was -0.12.

For the molecule `CCCCCCc1nc(Cc2cc(OC)c(OC)c(OC)c2)c(C)c2c1[Si](C(C)C)(C(C)C)OC2`, the z-score is -0.817.

For `Cc1ccc(S[C@]2(C(=O)NC(C)C)CC(=O)N(Cc3ccccc3)[C@@H]2c2ccc(CO)cc2)cc1`, the z-score is -0.412.

Take `CC(C)[Si](C#Cc1ccccc1)(O[C@H](c1ccccc1)c1cn(Cc2ccccc2)nn1)C(C)C`: the z-score was 0.0998.

In the case of `CCOC(=O)C[C@H]1[C@H](OC(=O)c2cc3ccccc3oc2=O)[C@@H](NC(=O)c2ccc(-c3ccccc3)cc2)c2cc(OCCCO)ccc2N1C(=O)Cc1ccc(OC)cc1`, the z-score was 0.105.

The record behind these values is PubChem BioAssay.
